Records with an inconclusive call do not appear. Where a call stands in place of a potency, no number is given. The source made the active and inactive calls. The call rests on the fitted dose curve; in most records, active means well fitted activation curve with a large enough effect in the repeat runs; inconclusive means weak or mixed curves, or effect the other way; inactive means no such curve, though single readings can be large or run the other way.
Assay: qHTS assay to identify small molecule agonists of the retinoic acid receptor (RAR) signaling pathway (AID 1159553)
Conditions: C3RL4 RARE luciferase reporter, agonist, 6 h; series mostly up to 73.3 µM
Description: National Center for Advancing Translational Sciences [NCATS] NIH Chemical Genomics Center [NCGC] U.S. Environmental Protection Agency [EPA] National Institutes of Environmental Health Sciences [NIEHS] National Toxicology Program [NTP] Assay overview: All-trans Retinoic acid (atRA) is the potent natural metabolite of retinol and plays an important role in normal embryonic development and maintenance of cellular phenotype in adult animals. atRA is the activating ligand for the retinoic acid receptors (RARs) which form heterodimers with retinoid X receptors (RXRs) on the retinoic acid response element (RARE). Through activation of the RAR/RXRs nuclear receptors, atRA regulates the transcription of a large number of protein-coding genes and regulatory RNAs. Intracellular levels of atRA are controlled by the retinol signaling pathway (RSP) that regulates the biosynthesis and catabolism of atRA to maintain physiological levels. Chemicals that interfere with the RSP can cause abnormal intracellular levels of atRA and therefore are potential developmental toxicants. To assess compounds for the potential adverse effect on embryonic development through interfering with retinol signaling, a cell-based RARE luciferase reporter gene assay was used. C3RL4 cell line (OARSA/CFSAN/FDA, Laurel, MD) was used to screen Tox21 10K compound library for identifying activators of the RSP.
Assay Protocol Summary: C3RL4 cells were seeded at 1,000/well in 5 uL of assay medium into white solid 1,536-well tissue culture plates (Greiner Bio-One North America Inc. Monroe, NC) using a Multidrop Combi (Thermo Scientific, Waltham, MA) dispenser. After incubation at 37 C and 5% CO2 for an overnight, 23 nL of compounds dissolved in DMSO, positive control or DMSO only were transferred by a Pintool station (Kalypsys, San Diego, CA). After 6 hr incubation at 37 C and 5% CO2, 5 uL of Amplite Luciferase reagent (AAT Bioquest Inc. Sunnyvale, CA) was added to each assay plate using a Flying Reagent Dispenser (FRD) (Aurora Discovery, San Diego, CA). Luminescence was quantified on a ViewLux plate reader (PerkinElmer, Waltham, MA) after 30 min incubation at room temperature.
In the case of `CCN(CC)CCOC(=O)C(c1ccccc1)c1ccccc1`, the Potency is reported as “inactive”. In the case of `CCCCCCCC(=O)OCCCCCC`, the Potency is reported as “inactive”. In the case of `CC(C)c1ccc(C#N)cc1`, the Potency is reported as “inactive”. For `Oc1ccc2c(c1)Cc1ccccc1-2`, the Potency was 13.7 µM (active). In the case of `CCCCCCOC(=O)CCCCC`, the Potency is reported as “inactive”. In the case of `Cc1ccc(Cl)cc1N`, the Potency is reported as “inactive”. With `O=C1CC[C@@H](C(=O)O)N1` the Potency was “inactive”. In the case of `Cc1cc(CCC(=O)OCCOCCOCCOC(=O)CCc2cc(C)c(O)c(C(C)(C)C)c2)cc(C(C)(C)C)c1O`, the Potency is reported as “inactive”. In the case of `CC(=O)OCC(C)C`, the Potency is reported as “inactive”. In the case of `O=C1NC(=O)c2cccc3cccc1c23`, the Potency is reported as “inactive”. For `O=S(=O)(Cl)c1c(Cl)cccc1Cl`, the Potency was “inactive”. With `Cc1ccc(N(CCO)CCO)cc1` the Potency was “inactive”. For `BrC(Br)C(Br)Br`, the Potency was “inactive”. For `CC(C)C1CCC(C(=O)N[C@H](Cc2ccccc2)C(=O)O)CC1` (stereo not given in full), the Potency was “inactive”. In the case of `CCC(=O)OCc1ccc(OC)cc1`, the Potency is reported as “inactive”. For `NC(=O)c1ccccc1[N+](=O)[O-]`, the Potency was “inactive”. With `O=C1c2ccccc2C(=O)c2c(O)ccc(O)c21` the Potency was “inactive”. For `O=S(=O)(O)CO`, the Potency was “inactive”. In the case of `Cc1cn([C@H]2C[C@H](F)[C@@H](CO)O2)c(=O)[nH]c1=O`, the Potency is reported as “inactive”. In the case of `CC(=O)OCC1=C(C(=O)O)N2C(=O)[C@@H](NC(=O)CSc3ccncc3)[C@H]2SC1`, the Potency is reported as “inactive”. With `CCOC(=O)C(C)O` (stereo not given) the Potency was “inactive”. With `COc1cc(NCc2ccc3nc(N)nc(N)c3c2C)cc(OC)c1OC` the Potency was “inactive”. With `Nc1ccn([C@H]2CS[C@@H](CO)O2)c(=O)n1` the Potency was “inactive”. In the case of `Nc1cccc2c(N)cccc12`, the Potency is reported as 19.3 µM (active). In the case of `C/C(C=O)=C\c1ccccc1`, the Potency is reported as “inactive”. With `CCOCCC(=O)OCC` the Potency was “inactive”. For `O=C1OC[C@H](Cc2cccc(O)c2)[C@H]1Cc1cccc(O)c1`, the Potency was “inactive”. For `CCCCOC(=O)CCCCC(=O)OCCCC`, the Potency was “inactive”. For `CCCCCCCCCCCCCCN(C)C`, the Potency was “inactive”. For `c1ccc(CCCc2ccncc2)cc1`, the Potency was 68.6 µM (active). With `CC(C)CC(O)CC(C)C` the Potency was “inactive”. In the case of `CC(C)C(O)C(C)(C)CO` (stereo not given), the Potency is reported as “inactive”. In the case of `CC(C)N=C=NC(C)C`, the Potency is reported as “inactive”. With `C=C(C)c1ccccc1` the Potency was “inactive”. For `CC(=O)OC(C)C[N+](C)(C)C` (stereo not given), the Potency was “inactive”. For `Cc1cc(CCCOc2c(C)cc(-c3noc(C(F)(F)F)n3)cc2C)on1`, the Potency was “inactive”. For `Nc1nc2ccc(OC(F)(F)F)cc2s1`, the Potency was 9.44 µM (active). In the case of `CCCCCc1ccco1`, the Potency is reported as “inactive”. With `CCOC(=O)N1CCC(Nc2ccc(Cl)cc2N)CC1` the Potency was “inactive”. With `CCCCCCCCCCCCCC(=O)OCC(O)CO` (stereo not given) the Potency was “inactive”.

— PubChem BioAssay (Tox21)
Potency means the concentration at half of the fitted maximal effect.
